One assay concerns CRL-7250. The assay is described as follows: Cytotoxic Profiling of Annotated Libraries Using Quantitative High-Throughput Screening (AID 1296008). For max response: % is set by controls: 0 for no effect and ±100 for the full control effect. Note: potency is the fitted concentration of half-maximal effect. The settings on record: Five cell lines viability, CellTiter-Glo ATP luminescence, 48-72 h; max response: hits give low values. The gist of the method:
(§1)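 Cells exposed to compounds for 48 or 72 hr at 37 degrees Celsius. Viability read as ATP-coupled luminescence with CellTiter-Glo after 10 min at room temperature.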

The subject of assay [1] is HaCat. The assay is described as above. The settings on record: Five cell lines viability, CellTiter-Glo ATP luminescence, 48-72 h; max response: hits give low values. The gist of the method: as §1
For another assay, the system named is NIH3T3. The description is as above. Particulars: Five cell lines viability, CellTiter-Glo ATP luminescence, 48-72 h; max response: hits give low values. The gist of the method: as §1
A further assay has as its system KB-3-1. Described as above. Particulars: Five cell lines viability, CellTiter-Glo ATP luminescence, 48-72 h; max response: hits give low values. The gist of the method: as §1
Assay [2] deals with HACAT. The assay is described as follows: qHTS assay to identify novel small-molecules to repurpose for Merkel cell carcinoma treatment (AID 1296009). The settings on record: MCC and control cell lines, CellTiter-Glo viability, 72 h; at 44.8 µM (top of the series) unless noted. The gist of the method:
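Cells were incubated with compound for 72 hr at 37 degree celsius before CellTiter-Glo addition. Luminescence was normalized with no-cell wells as full cytotoxicity and DMSO as baseline.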

Inconclusive results are not listed. Unmarked numbers belong to inactive results. The source made the active and inactive calls. Calls come from the whole dose curve; as a rule, active = well fitted inhibition curve with a large enough effect; inconclusive = small, poorly fitted or top-dose-only effect; inactive = flat fitted curve, though single readings scatter.
Note: nearly all actives have a fitted effect of over 60% in size.

In the case of `CC1(C)CC[C@]2(C(=O)O)CC[C@]3(C)C(=CCC4[C@@]5(C)C[C@@H](O)[C@H](O)[C@@](C)(CO)C5CC[C@]43C)[C@@H]2[C@@H]1O` (some centres not stated), the max response in the assay on CRL-7250 is 2.24%; in the assay on HaCat [1] it was -17.5%; with NIH3T3 it was 4.68%.
For `COc1cc(CN(CCN)C(=O)c2cccs2)ccc1OCc1ccccc1`, the max response with CRL-7250 is 4.59%; with HaCat [1] it was -3.01%; in the assay on NIH3T3, -11.2%.
As for `CC(C)S(=O)(=O)c1ccc2nccc(Nc3ccc4scnc4c3)c2c1`, the max response in the assay on CRL-7250 was -19%. Further, the outcome in the assay with HaCat [1], with KB-3-1 and in the assay with HACAT [2] was inactive.
As to `Cc1cc(C(C)Nc2ccccc2C(=O)O)c2nc(N3CCOCC3)cc(=O)n2c1` (configuration not stated), the max response in the assay on CRL-7250 was -22.4%. The Potency with HaCat [1] is 7310 nM (active); with NIH3T3, 23100 nM (active).
Turning to `Cc1ccccc1CN1CCn2c1nc1c(c2=O)CN(Cc2ccccc2)CC1`, the max response in the assay on CRL-7250 is 1.02%; in the assay with KB-3-1, -11.6%. The call in the assay with HaCat [1] and in the assay on HACAT [2] was inactive.
With `CC(=O)OC1C(OC(=O)c2ccccc2)C2C(=C(C)CCC2(C)C)C23CCC(C)(C2)C(=O)CC13` (configuration not stated), the max response in the assay on CRL-7250 was -34.2%; in the assay on HaCat [1], -3.85%; in the assay on NIH3T3, -18.4%.
Turning to `CCc1cccc(CC)c1-n1c(C=C(C)C)c(C(=O)N2CCNCC2)cc(-c2nc(-c3ccc(C(F)(F)F)cc3)cs2)c1=O`, in the assay on CRL-7250, the compound was classed as inactive. For the same compound, the max response in the assay on HaCat [1] was -5.33%; with NIH3T3, -4.22%.
For the compound `C=C1C(=O)OC2/C=C(\C)CC/C=C(\C=O)C(OC)C(OC(=O)C(C)CC)C12` (configuration not stated), the max response in the assay with CRL-7250 was -23.9%; in the assay with KB-3-1 it was -2.57%. In addition, the compound was called inactive with HaCat [1] and in the assay on HACAT [2].
Take `C=CCC1=C[C@]2(OC)[C@H](C)[C@@H](c3ccc4c(c3)OCO4)O[C@]2(OC)CC1=O`: the max response with CRL-7250 was -2.76%; in the assay on HaCat [1], -12.1%; in the assay on NIH3T3, 1.18%.
As for `CO[C@H]1[C@@H](O)[C@H](O[C@H]2CC[C@@]3(C)C(CCC4C3CC[C@]35COC6(COC(=O)C6)C3CCC45O)C2)O[C@@H](C)[C@@H]1OC1OC(CO)C(OC2OC(CO)C(O)C(O)C2O)C(O)C1O` (some centres not stated), the Potency with CRL-7250 is 3480 nM (active). For the same compound, the max response in the assay with HaCat [1] was -26.8%. Further, the compound was called inactive in the assay on NIH3T3.
Regarding `CCc1cc2c(cc1CC)CC(NCC(O)c1ccc(O)c3[nH]c(=O)ccc13)C2` (configuration not stated), the compound was classed as inactive in the assay with CRL-7250. The max response with HaCat [1] is 2.19%; in the assay with NIH3T3, 2.82%.
Take `O=C1c2ccc(Nc3ccc(F)cc3F)cc2CCc2ccc(OCC(O)CO)cc21` (configuration not stated): the max response was -2.8% with CRL-7250, 0.902% in the assay on HaCat [1] and -2.95% in the assay on NIH3T3.
With `O=S(=O)(NCc1ccccn1)c1ccc(Br)c2ccccc12`, the max response is -0.212% in the assay with CRL-7250, 1.53% in the assay with HaCat [1] and -0.344% in the assay with NIH3T3.
With `Cc1cc(CS(=O)(=O)c2ccccc2)cc(OCc2ccc(CN3CCCC3CO)cc2)c1` (configuration not stated), the max response with CRL-7250 is 4.21%; in the assay on KB-3-1 it was -16.6%. For the same compound, the result in the assay with HaCat [1] and in the assay with HACAT [2] was inactive.
On to `CCCCOC(=O)NS(=O)(=O)c1sc(CC(C)C)cc1-c1ccc(Cn2ccnc2)cc1`, for which the results for the max response in the assay on CRL-7250 and in the assay on HaCat [1] were -0.539% and -26.5%, respectively. In addition, in the assay with NIH3T3, the compound was classed as inactive.
As for `O=C(OC1CN2CCC1CC2)N1CCc2ccccc2C1c1ccccc1` (configuration not stated), the max response was 0.185% with CRL-7250 and -9.02% in the assay on KB-3-1. Further, the outcome in the assay on HaCat [1] and with HACAT [2] was inactive.
Consider `NC(N)=NC(=O)c1cnn(-c2cccc3ncccc23)c1C1CC1`, for which the max response with CRL-7250 is -23.8%; in the assay on HaCat [1] it was -2.12%; in the assay on NIH3T3, -11.3%.
Turning to `CCC(C)CNCC(=O)N1CCC2SC=CC2C1COc1cccc(C)c1` (configuration not stated), the results for the max response in the assay on CRL-7250, with HaCat [1] and in the assay on NIH3T3 were -4.73%, 3.39% and -20.9%, respectively.
For `Cc1nc2c(C(F)(F)F)cccc2nc1-c1ccc(-c2cccc(S(C)(=O)=O)c2)cc1` the same measures were -1.09%, -0.882% and -12.4%.
Consider `COc1cccc(-c2cc(F)ccc2C2Cc3nc(N)nc(C)c3C(=O)N2)n1` (configuration not stated), for which the figures for the Potency in the assay on CRL-7250, with HaCat [1] and with NIH3T3 were 146 nM (active), 46.1 nM (active) and 58 nM (active), respectively.
For `COC(=O)C[C@H]1[C@]2(C)C3=C(C)[C@H](c4ccoc4)C[C@H]3O[C@@H]2[C@H](O)C2[C@](C)(C(=O)OC)C=CC(=O)[C@@]21C` (some centres not stated), the max response in the assay with CRL-7250 was -6.81%; with HaCat [1] it was -7.74%; with NIH3T3 it was 3.36%.
In the case of `CCCc1ccc(OCC(=O)N(Cc2nc(-c3cccnc3)no2)C(C)C)cc1`, the Potency in the assay with CRL-7250 is 23100 nM (active). The max response with HaCat [1] was -2.41%; with NIH3T3, -9.24%.
For `O=C(NNc1nc2cc(F)ccc2n2cccc12)c1cnccn1`, the Potency was 1300 nM (active) in the assay with CRL-7250, 3260 nM (active) in the assay on HaCat [1] and 4110 nM (active) in the assay on NIH3T3.
For `CCN(Cc1cc(Nc2nc(C)cn3c(-c4cn[nH]c4)cnc23)sn1)C(C)(C)CO` the same measures were 73.1 nM (active), 1460 nM (active) and 461 nM (active).

(Values after PubChem BioAssay (NCATS).)
